± gives the standard deviation of the averaged measurements.

This assay relates to Caenorhabditis elegans N2 infected with Nematocida parisii ERTm1. Description: progeny production relative to DMSO uninfected control; higher = more progeny despite microsporidia infection (inhibition of infection with low host toxicity). Particulars: infection time 6 days. The method in brief:
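In 96-well plates holding K-medium, E. coli OP50 and 15,000 N. parisii spores/μL, 100 wild-type C. elegans L1 larvae per well were exposed to compound at 100 μM or 40 μM in 1% DMSO for 6 days with shaking at 21°C. Worms were then stained with Rose Bengal, scanned and counted with WorMachine, with three runs per compound and dose. Each value is progeny production as a percentage of the spore-free vehicle condition, averaged over replicates.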

With `O=C(Nc1cccc(C2=NCCN2)c1)c1ccc(-c2ccc(C(=O)Nc3cccc(C4=NCCN4)c3)cc2)cc1`, the progeny production runs as follows: (40 µM) 7.71 ± 2.9%; (100 µM) 27.6 ± 16%.
On to `CC#C[C@]1(O)CC[C@H]2[C@@H]3CCC4=CC(=O)CCC4=C3[C@@H](c3ccc(N(C)C)cc3)C[C@@]21C`, for which the progeny production was found to be 4.64 ± 1.1% (40 µM) and 14.9 ± 4.7% (100 µM).
`O=C(N[C@H](CCS)C(=O)N[C@H](Cc1ccccc1)C(=O)O)c1cc2ccccc2[nH]1`: the progeny production came out at 6.68 ± 3.5% (40 µM) and 11.3 ± 6.7% (100 µM).
The like results for `Cc1nc(-c2ccc(C3N(C)c4ccc(F)cc4C(=O)N3c3ccccc3)s2)cs1` (centres undefined) were, in that order, 3.69 ± 1.5% and 6.47 ± 4.9%.
`NS(=O)(=O)c1ccc(NC(=O)NC(c2ccccc2)c2ccccc2)cc1`: the progeny production amounted to 6.18 ± 1.6% (40 µM) and 16.9 ± 14% (100 µM).
On to `Cc1cc(O)c2c(c1)C(=O)c1c(I)c(O)c(I)c(O)c1C2=O`, for which the progeny production by setting is: (40 µM) 8.9 ± 5.8%; (100 µM) 25.1 ± 5.2%.
In the same order, the values of `COc1ccccc1NC(=O)c1ccccc1Sc1ccc([N+](=O)[O-])cc1` are 6.65 ± 3.2% and 14.7 ± 2.9%.
The like results for `CC(C)N(c1cc(-c2ccccc2)sc1C(=O)O)C(=O)[C@H]1CC[C@H](C)CC1` were, in that order, 4.15 ± 1.8% and 12.2 ± 7.8%.
The like results for `O=C(/C=C\n1cnc(-c2cc(C(F)(F)F)cc(C(F)(F)F)c2)n1)NNc1ccccn1` were, in that order, 3.49 ± 1.1% and 7.21 ± 3.6%.
In turn, `Nc1ccc(-c2nc3cc(C(F)(F)F)ccc3n2C23CC4CC(CC(C4)C2)C3)cc1` showed a progeny production (40 µM) of 5.81 ± 2.1% and a progeny production (100 µM) of 17 ± 6%.
On to `NC(=O)c1[nH]c2ccc(S(N)(=O)=O)cc2c1-c1ccccc1`, for which the progeny production is, setting by setting: (40 µM) 4.85 ± 2.6%; (100 µM) 6.59 ± 2.8%.
The like results for `CSc1ccc2c(c1)C(N1CCN(C)CC1)Cc1ccccc1S2` (centres undefined) were, in that order, 5.75 ± 2.9% and 13.9 ± 9%.
Regarding `O=C(N[C@H](Cc1cccc2ccccc12)C(=O)NCCc1c[nH]cn1)C1Cc2ccccc2C1`, the progeny production is, setting by setting: (40 µM) 7.87 ± 3.1%; (100 µM) 17.2 ± 4.5%.
In the same order, the values of `C[C@H](NC(=O)C(=O)Nc1ccccc1C(C)(C)C)C(=O)N[C@@H](CC(=O)O)C(=O)COc1c(F)c(F)cc(F)c1F` are 5.12 ± 0.88% and 15 ± 11%.
For the molecule `O=C(NC1CCCc2c1[nH]c1ccc(Cl)cc21)c1ccccn1` (centres undefined), the progeny production came to 2.24 ± 0.5% (40 µM) and 7.35 ± 5.1% (100 µM).
In the same order, the values of `CN(C)CC(=O)Nc1ccc2[nH]c(=O)c3ccccc3c2c1` are 3.86 ± 0.4% and 14.1 ± 5%.
The like results for `Nc1nc(-c2ccccc2)nc2c1ncn2[C@@H]1O[C@H](COS(=O)(=O)NC(=O)c2ccccc2O)[C@@H](O)[C@H]1O` were, in that order, 6.94 ± 2.3% and 6.74 ± 3.1%.
Regarding `N#CCN1C(=O)COc2cc(F)c(N3C(=O)c4ccccc4C3=O)cc21`, the progeny production (40 µM) stood at 3.98 ± 0.99% and the progeny production (100 µM) worked out at 15.2 ± 12%.
In the same order, the values of `Cc1onc(-c2ccccc2)c1-c1ccc(S(N)(=O)=O)cc1` are 3.75 ± 1.8% and 7.71 ± 5.3%.
Turning to `C(=C\c1nc2ccccc2[nH]1)/c1ccc2c(c1)OCO2`, the progeny production turned out to be 7.35 ± 5.9% (40 µM) and 16.6 ± 18% (100 µM).
Regarding `CCN(CC)CCCC(C)Nc1ccnc2cc(Cl)ccc12` (centres undefined), the progeny production reads like this: (40 µM) 8.75 ± 5.2%; (100 µM) 5.16 ± 3.5%.
The like results for `COc1cc(C(C(=O)NC2CCCCC2)N(C(=O)Cc2c[nH]c3ccccc23)c2ccc(C(C)C)cc2)cc(OC)c1OC` (centres undefined) were, in that order, 5.01 ± 0.57% and 7.98 ± 2%.
In the same order, the values of `COc1ccc(OCc2ccc(COc3c(Cl)cccc3Cl)cc2)c(Cl)c1` are 5.83 ± 3.1% and 12.3 ± 5.3%.
Turning to `CSC[C@H]1CN(Cc2c[nH]c3c(N)ncnc23)C[C@@H]1O`, the progeny production by setting is: (40 µM) 8.02 ± 2.9%; (100 µM) 15.3 ± 10%.
As for `O=C(NCCN1CCCCC1)c1cccc(C(F)(F)F)c1`, the progeny production runs as follows: (40 µM) 5.09 ± 1.5%; (100 µM) 18.2 ± 16%.
`C[C@@H](c1nc(-c2ccc(C#N)cc2)cs1)[C@](O)(Cn1cncn1)c1ccc(F)cc1F`: the progeny production is, setting by setting: (40 µM) 5.04 ± 1.2%; (100 µM) 14.7 ± 10%.
In the same order, the values of `COc1ccc(-n2cnc3cc(NCc4ccco4)ccc32)cc1` are 10 ± 2.1% and 17.2 ± 0.88%.
In the same order, the values of `NC(=O)c1nccn([C@@H]2O[C@H](CO)[C@@H](O)[C@H]2O)c1=O` are 6.9 ± 2.3% and 10.3 ± 7.2%.
The like results for `CCCCc1ccc(-c2cc(C(=O)O)cc(-c3ccc(Cl)cc3)n2)cc1` were, in that order, 5.13 ± 5.7% and 9.87 ± 7.3%.
Turning to `CC(C)Cn1c(=O)n(C)c(=O)c2c(-c3cncn3C)n(Cc3cccc4ccccc34)nc21`, the progeny production is 4.44 ± 2.9% (40 µM) and 6.12 ± 1.8% (100 µM).
In the same order, the values of `Nc1nc2c(ncn2/C=C2/CC2(CO)CO)c(=O)[nH]1` are 3.83 ± 2.6% and 11.8 ± 3.7%.
In the same order, the values of `NC(=O)[C@@H]1CC[C@@H]2CN1C(=O)N2OS(=O)(=O)O` are 8.69 ± 1.4% and 22.2 ± 16%.
The like results for `Cn1cncc1[C@@](N)(c1ccc(Cl)cc1)c1ccc2c(c1)c(-c1cccc(Cl)c1)cc(=O)n2C` were, in that order, 2.71 ± 0.38% and 8.73 ± 2.4%.
For `Cc1cc(C2CCCCC2)n(O)c(=O)c1`, the progeny production was found to be 5.34 ± 2.3% (40 µM) and 33 ± 36% (100 µM).
In the same order, the values of `COc1ccc(C[C@@H](C)[C@@H](C)Cc2ccc(OC)c(OC)c2)cc1OC` are 3.86 ± 0.4% and 16 ± 4.1%.
`CN1CCN(Cc2ccc(-c3cnc4[nH]cc(-c5ccc6[nH]ccc6c5)c4c3)cc2)CC1`: the progeny production was found to be 9.2 ± 4.8% (40 µM) and 14.6 ± 5.6% (100 µM).
Turning to `CCC[C@H](NC(=O)[C@@H]1[C@H]2CCC[C@H]2CN1C(=O)[C@@H](NC(=O)[C@@H](NC(=O)c1cnccn1)C1CCCCC1)C(C)(C)C)C(=O)C(=O)NC1CC1`, the progeny production (40 µM) is 9.24 ± 1.8% and the progeny production (100 µM) was determined as 10.3 ± 1.3%.
